Measured values: PMC12864922, “TDP-43 directly inhibits mRNA accumulation in neurites through modulation of mRNA stability”
Over roughly 9,900 sequences, “r (bound/input frequency ratio)” has its median near 0.7; the highest 2% begin near 6.5. Shown is part of a subset that was picked to be rich in the highest values.

B1: ENSMUSG00000022095.275|Fam160b2|1:15;62:66;198:203 (ssRNA)
RNA: GGGAGUUCUACAGUCCGACGAUCGCUUCGAUAUCCGCAUGCUACACACACACACACACAGAGAGAGAGAGAGAGAGAGAGAGCUGUGAGUACACAUGGGUGCUGCACACGGACAGGAGCAGAUCUUGGUGGAGUGGGUCUACACUUGAGAUUUGUACUCGUUUGAGAGGCUGGGCAAUACUCAAUGCACUUUGGCAUUUGCAUGGUGUCUUCACAACAGCACAGCAAUAAACAUUGUGAUACACACGACAUGCUGACUCUCCCCAGUCUGCUUUUCUUUUCCCCAAGCUUUUCUGCCCCUGUACUCUUGCGGUCGCACUAGUGUGGAAUUCUCGGGUGUCAAGG
B2: ENSMUSG00000061578.1471|Ksr2|12:16 (ssRNA)
RNA: GGGAGUUCUACAGUCCGACGAUCGCUUCGAUAUCCGCAUGCUAUGGAUGGAUAGCAUACUGAAUAAAUGGAUGGAUGGAUGGAUUGAUUUGUGAAUGAAUGGAUGAAUGGAUGGGUAGGUGGGUGGAUGCAUAGGCAAGUAGAUGAAUGAAUAUGUGGGUAGAAGGGUGAGUGGGUGGAUGAAUGGAUGGAUAGGUUGGUAGGUUAAUGUAUUCGUGGAUGGGUGAAUGGAUGGAUGGAUAGAUAGAUGGGAAGGUGGAUGGACAGAUGGAUGGAUGGAUAGAUAGAUGGACAGGUGGUUGGUCUCUUGCGGUCGCACUAGUGUGGAAUUCUCGGGUGUCAAGG
B3: ENSMUSG00000061578.1474|Ksr2 (ssRNA)
RNA: GGGAGUUCUACAGUCCGACGAUCGCUUCGAUAUCCGCAUGCUAAAUAAAUGGAUGGAUGGAUGGAUUGAUUUGUGAAUGAAUGGAUGAAUGGAUGGGUAGGUGGGUGGAUGCAUAGGCAAGUAGAUGAAUGAAUAUGUGGGUAGAAGGGUGAGUGGGUGGAUGAAUGGAUGGAUAGGUUGGUAGGUUAAUGUAUUCGUGGAUGGGUGAAUGGAUGGAUGGAUAGAUAGAUGGGAAGGUGGAUGGACAGAUGGAUGGAUGGAUAGAUAGAUGGACAGGUGGUUGGUGGAUAAAUGAGUGAAUGACUCUUGCGGUCGCACUAGUGUGGAAUUCUCGGGUGUCAAGG
B4: ENSMUSG00000058297.476|Spock2 (ssRNA)
RNA: GGGAGUUCUACAGUCCGACGAUCGCUUCGAUAUCCGCAUGCUAGCUGUGUUGGAAAGAGUUCAACCAAAUUACGGCAGCACCACAUCUUGCCGAGCCCUGGAGCUGCCCUACUAAGAGCCUCCUUAGCCCUGGGUGCUGGGAAGGAUGGUGUACGUUGGGGAAGUUUGAGGUUGGAGAGAGUAAAUGUGCCUUGAGAGACCACUCAGAGGUCCCAGGAGGAACGGGGGCGGGGCUUAGCCUGGGAGUUCUGGCAGGAGGCAAAGUUGGUGAGAGUCCUGGGACAUCUUACCCCCAGUGUUCCACUCUUGCGGUCGCACUAGUGUGGAAUUCUCGGGUGUCAAGG
B5: ENSMUSG00000090935.506|Synj2bp|218:224 (ssRNA)
RNA: GGGAGUUCUACAGUCCGACGAUCGCUUCGAUAUCCGCAUGCUAAAGCUCCAUAGAAGGCAAGACGCAUUCCACAUCUUGUCUUGACCAGCAGCACUCUGGAGGCCCAGUGUCUGCUACCCUUCUUGUAUCUGAUGGCAUGGGUAACAGCUCUGCCAUGGGCCUGCUUACUUCUAGUAUUCACCUCAGGGCUUGGAAAUUGGUUUUGAAAGGCUUUUAGACAUAGAAAGUAAAACUAAUGGCAAGGAGGAUAAAACACUGUACACACAUGUAUUGUUGAUCUAAAUAAAAAAUAUCAUUGGUAGCUCUUGCGGUCGCACUAGUGUGGAAUUCUCGGGUGUCAAGG
B6: ENSMUSG00000032194.149|Kank2 (ssRNA)
RNA: GGGAGUUCUACAGUCCGACGAUCGCUUCGAUAUCCGCAUGCUAGCAGAGGAGACUACUUCUAGAAAUACUUUCAGACCUACAGACAAAAAAGAAAAAAGGCCAUUCCGGAGUGACUCCCAGCAUCACAGCCCAGAACCUCCUCCUCAAAGGAGAGUAAACAGAGACUGUGAUACUGACCAAGUACAGGCGCUCGCUAUGAAGCCCAUAUGUUCCUGAUUAAGAGCUGGCUGGCCUCAGAGCACUCCCAGAACUAGCUUAAAGUGACAGGCUUUGCUGAAAUCCAAAGGGACAAAAGAGUAGUUCUCUUGCGGUCGCACUAGUGUGGAAUUCUCGGGUGUCAAGG
B7: ENSMUSG00000022095.204|Fam160b2 (ssRNA)
RNA: GGGAGUUCUACAGUCCGACGAUCGCUUCGAUAUCCGCAUGCUAUUGCCAGGAGGUGACAUGAAAGAGGAGGAAACUCCAUGACCUCUACAUCCCCCGCAGUCCUCCCAGCGGGGGAGGACUUCUCUGCUGCUCCGAAGAACAUCAUGCACUCCUGUGUGUGUGUGUGAGUGUGUGUGUGUGUGUGUGUGUGUGUGUGUGUGUAUGUGUGUGUAUAUGUGUGUGUGUGUGUGUAUGUGUGUGUGUGUGUGUGAGUGAGUGUGUGUGUGUGUGUGUGUGUGUGAGUGUGUGUGUAUAUGUGUGUGCUCUUGCGGUCGCACUAGUGUGGAAUUCUCGGGUGUCAAGG
B8: ENSMUSG00000022095.203|Fam160b2 (ssRNA)
RNA: GGGAGUUCUACAGUCCGACGAUCGCUUCGAUAUCCGCAUGCUACACAGGUUGCCAGGAGGUGACAUGAAAGAGGAGGAAACUCCAUGACCUCUACAUCCCCCGCAGUCCUCCCAGCGGGGGAGGACUUCUCUGCUGCUCCGAAGAACAUCAUGCACUCCUGUGUGUGUGUGUGAGUGUGUGUGUGUGUGUGUGUGUGUGUGUGUGUGUAUGUGUGUGUAUAUGUGUGUGUGUGUGUGUAUGUGUGUGUGUGUGUGUGAGUGAGUGUGUGUGUGUGUGUGUGUGUGUGAGUGUGUGUGUAUAUGCUCUUGCGGUCGCACUAGUGUGGAAUUCUCGGGUGUCAAGG
B9: ENSMUSG00000022095.206|Fam160b2 (ssRNA)
RNA: GGGAGUUCUACAGUCCGACGAUCGCUUCGAUAUCCGCAUGCUAGACAUGAAAGAGGAGGAAACUCCAUGACCUCUACAUCCCCCGCAGUCCUCCCAGCGGGGGAGGACUUCUCUGCUGCUCCGAAGAACAUCAUGCACUCCUGUGUGUGUGUGUGAGUGUGUGUGUGUGUGUGUGUGUGUGUGUGUGUGUAUGUGUGUGUAUAUGUGUGUGUGUGUGUGUAUGUGUGUGUGUGUGUGUGAGUGAGUGUGUGUGUGUGUGUGUGUGUGUGAGUGUGUGUGUAUAUGUGUGUGUGUGUGUGAGAGCUCUUGCGGUCGCACUAGUGUGGAAUUCUCGGGUGUCAAGG
B10: ENSMUSG00000022095.205|Fam160b2 (ssRNA)
RNA: GGGAGUUCUACAGUCCGACGAUCGCUUCGAUAUCCGCAUGCUAGGAGGUGACAUGAAAGAGGAGGAAACUCCAUGACCUCUACAUCCCCCGCAGUCCUCCCAGCGGGGGAGGACUUCUCUGCUGCUCCGAAGAACAUCAUGCACUCCUGUGUGUGUGUGUGAGUGUGUGUGUGUGUGUGUGUGUGUGUGUGUGUGUAUGUGUGUGUAUAUGUGUGUGUGUGUGUGUAUGUGUGUGUGUGUGUGUGAGUGAGUGUGUGUGUGUGUGUGUGUGUGUGAGUGUGUGUGUAUAUGUGUGUGUGUGUGCUCUUGCGGUCGCACUAGUGUGGAAUUCUCGGGUGUCAAGG
B11: ENSMUSG00000042529.429|Kcnj12|20:25;182:186 (ssRNA)
RNA: GGGAGUUCUACAGUCCGACGAUCGCUUCGAUAUCCGCAUGCUAAUGUCAGUGGCUUGGGUGCACACACGAGAGAGAGAGAGAGAGAGAGAGAGAGAGAGAGAGAGAGAGAGAGAGAGAGCUGCACAGGAUGAAGCAGCUGCCCUGAGCCCAUCUGGUGCUGUGCACCUGGUCCUUGUCCAGCCGAGGGCCUGGGGGCAGAAGAACACACCAUAGGGAGGCCCUUCAUACGGUGUCUGCCCUAUGUGAGGUCAUAGAAUGUUAAAUCUAUUUUAAACGGUGAAACUGGAGAAUUUUCAUGUUAUCUCUUGCGGUCGCACUAGUGUGGAAUUCUCGGGUGUCAAGG
B12: ENSMUSG00000061578.155|Ksr2 (ssRNA)
RNA: GGGAGUUCUACAGUCCGACGAUCGCUUCGAUAUCCGCAUGCUAUAUGCAUGAUGGGUUACAUGGGUGUGUGUGUGUGUGUAACUGUUUACAAUGGUCUCCCUGCCUCUCACGGGCUGUGUUCCAGGAGAAUGCACAUAGAGAGGUUCUGUGGUCUCUGCUGUCGCCUGGUGCUGAAUCCUGAGUGGUUUCCCCACUGAGGACCCUGUGACCCUGUGACCCUUGGCCCCUCCCUUAUUGUGCACACUCAGCACCCCAUCUUCCAAGCCUUUCUUCAUCCCCCACCUUCUUUUGGGAAGGGGUGGCUCUUGCGGUCGCACUAGUGUGGAAUUCUCGGGUGUCAAGG
B13: ENSMUSG00000090935.767|Synj2bp (ssRNA)
RNA: GGGAGUUCUACAGUCCGACGAUCGCUUCGAUAUCCGCAUGCUAAUUUUAAAAAUCAGUUUACUUUCAUCUUUUCUCUUUAGGCUUUCAAUAAAGACCAGAAGGACUGAUAGACAGCUAGAGAGGAUCGUGUAGGCAUCCAGAUUAGAAUGGAAGAAUCCAUUGAACAAUCUGAGAAAACUAAUCAGGUGUUGUUUUAAUCACAUUAGUUUUAAGUUAGAUACAUGCUCUUUGUAGUAUUUUGGGUUUUAUUGUGCAAAUAAGCAAUUAAAAUAUAUUUAGAAGCCAAGUAUAAUGGUACAUGUCUCUUGCGGUCGCACUAGUGUGGAAUUCUCGGGUGUCAAGG

target: TDP-43 (Homo sapiens, UniProt Q13148 1-414); test: RNA Bind-n-Seq with designed 260-mer pool; 25 mM Tris-HCl, 150 mM KCl, 3 mM MgCl2, BSA (printed 500 mg/mL), 20 units/mL SUPERase IN; pH not stated; 500 nM RNA pool, 1 h, 4 C; TDP-43 5, 50, 500 nM; high values mean tight binding; details: protein: recombinant; tags: SBP (GST cleaved off with PreScission; pGEX-GST-SBP)
Sequence (Q13148 whole entry): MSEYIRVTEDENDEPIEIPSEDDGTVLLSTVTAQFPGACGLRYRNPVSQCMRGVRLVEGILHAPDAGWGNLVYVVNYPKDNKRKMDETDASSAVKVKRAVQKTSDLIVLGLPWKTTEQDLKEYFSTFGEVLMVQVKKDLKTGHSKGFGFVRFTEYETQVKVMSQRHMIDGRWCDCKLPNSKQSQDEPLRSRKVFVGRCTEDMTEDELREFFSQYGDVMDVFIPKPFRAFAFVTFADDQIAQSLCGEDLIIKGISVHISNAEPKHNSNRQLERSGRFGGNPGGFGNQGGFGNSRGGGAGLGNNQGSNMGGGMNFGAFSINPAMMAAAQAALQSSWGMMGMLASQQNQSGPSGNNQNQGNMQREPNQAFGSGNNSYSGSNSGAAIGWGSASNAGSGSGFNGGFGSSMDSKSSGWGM
Procedure, shortened: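 Duplicate measurements used two independent batches of recombinant SBP-tagged TDP-43, which was captured on streptavidin beads at 5, 50 or 500 nM. The beads were incubated with 500 nM of an in vitro-transcribed 260-nt 3′ UTR oligo pool for 1 h at 4 °C in 25 mM Tris-HCl, 150 mM KCl, 3 mM MgCl2, BSA and SUPERase IN. After washing, biotin elution, reverse transcription, PCR amplification and sequencing, binding was expressed as R: each oligo's normalized read abundance in the bound sample over its abundance in input.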

Row | Binder | binding signal
1 | B1 | 2.5 R (bound/input frequency ratio)
2 | B2 | 8.75 R (bound/input frequency ratio)
3 | B3 | 3.43 R (bound/input frequency ratio)
4 | B4 | 3.44 R (bound/input frequency ratio)
5 | B5 | 0.236 R (bound/input frequency ratio)
6 | B6 | 0.573 R (bound/input frequency ratio)
7 | B7 | 7.95 R (bound/input frequency ratio)
8 | B8 | 8.18 R (bound/input frequency ratio)
9 | B9 | 3.86 R (bound/input frequency ratio)
10 | B10 | 7.87 R (bound/input frequency ratio)
11 | B11 | 5.54 R (bound/input frequency ratio)
12 | B12 | 1.09 R (bound/input frequency ratio)
13 | B13 | 0.0267 R (bound/input frequency ratio)
